Measurements as given in the supplement of paper PMC10849652.
The full data set covers some 8,800 targets. This sample favours those with a hit. About 0.5% of all pairs of compound and target were hits.

Legend:
Assay in all cases: log2 fold change, soluble protein after heating vs DMSO (PISA); higher = thermal stabilisation; K562 lysate, 10 uM; active = over 0.2 and 3.5 SD of the protein, either way, in both replicates (recomputed)
erlotinib = compound: C#Cc1cccc(Nc2ncnc3cc(OCCOC)c(OCCOC)cc23)c1 [erlotinib]
Summary of the method: (§1)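 Log-two fold change in thermal stability relative to solvent controls is reported from duplicates. For each sample, crude K562 extract from dounce-homogenised pellets in PBS pH 7.4 with 1 mM MgCl2, at 1 mg/mL protein, was treated with 10 μM compound for 30 min. Aliquots heated for 3 min across 48°C-58°C were pooled, brought to 0.5% NP-40 at 4°C and cleared at 21,000xg for 90 min. The supernatant was quantified by TMTpro 16plex LC-MS/MS with channel sums equalised.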

[1] = compound: C/C(=N\NC(=O)C1=CC(=CC=C1)S(=O)(=O)N2CCOCC2)/C3=C(C=CC(=C3)Cl)O
Summary of the method: as §1

[2] = compound: C1=CC(=CC=C1C2=NC3=C(N2)C=C(C=C3)C(=O)N)OC4=CC=C(C=C4)Cl
Summary of the method: as §1

[3] = compound: C1=CC2=C(C=CC(=C2)/C=C\3/C(=O)NC(=NCC4=CC=CS4)S3)N=C1
Summary of the method: as §1

[4] = compound: C1=CC2=NC=CN=C2C=C1/C=C/3\C(=O)NC(=O)S3
Summary of the method: as §1

[5] = compound: C1=CC=C(C=C1)C2=NC(=C(N2)C3=CC=NC=C3)C4=CC(=C(C=C4)Cl)O
Summary of the method: as §1

[6] = compound: C1=CC=C2C(=C1)C3=NNC4=CC=CC(=C43)C2=O
Summary of the method: as §1

[7] = compound: C1CCN(C1)C(=O)NC2=CC=CC(=C2)NC3=NC=C(C(=N3)NCCC4=CN=CN4)Br
Summary of the method: as §1

[8] = compound: C1CN(CCC1(CC2=CC=C(C=C2)Cl)N)C3=NC=NC4=C3C=CN4
Summary of the method: as §1

IRAK-1-4 Inhibitor I = compound: C1COCCN1CCN2C3=CC=CC=C3N=C2NC(=O)C4=CC(=CC=C4)[N+](=O)[O-] [IRAK-1-4 Inhibitor I]
Summary of the method: as §1

ibrutinib = compound: C=CC(=O)N1CCC[C@@H](n2nc(-c3ccc(Oc4ccccc4)cc3)c3c(N)ncnc32)C1 [ibrutinib]
Summary of the method: as §1

[9] = compound: CC(=O)c1cnc2ccc(-c3cc(Cl)c(O)c(Cl)c3)nc2c1N[C@H]1CC[C@H](CN(C)C)CC1
Summary of the method: as §1

ralimetinib = compound: CC(C)(C)Cn1c(N)nc2ccc(-c3[nH]c(C(C)(C)C)nc3-c3ccc(F)cc3)nc21 [ralimetinib]
Summary of the method: as §1

[10] = compound: CC(C)(O)CC(=O)NCCn1ccc2ncnc(Nc3ccc(Oc4cccc(C(F)(F)F)c4)c(Cl)c3)c21
Summary of the method: as §1

[11] = compound: CC(C)C1=C2N=C(C=C(N2N=C1)NCC3=CC=CC=C3)NCCCCCCN
Summary of the method: as §1

[12] = compound: CC1=C(C(CC(=O)N1)C2=CC=C(C=C2)C(F)(F)F)C(=O)NC3=C(C=C4C(=C3)C=NN4)F
Summary of the method: as §1

[13] = compound: CC1=C(C2=C(C=C1)C(=O)C3=CC=CC=C3N2CCCN)C
Summary of the method: as §1

[14] = compound: CC1=C(C=C(C=C1)NC(=O)C2=CC(=CC=C2)N(C)C)NC(=O)C3=CC=C(C=C3)O
Summary of the method: as §1

[15] = compound: CC1=CC=C(C=C1)SC2=C3C=C(SC3=CN=C2)C(=O)N
Summary of the method: as §1

[16] = compound: CC1=C(C=C(C=C1)NC(=O)C2=CC(=CC=C2)C(C)(C)C#N)NC3=CC4=C(C=C3)N=CN(C4=O)C
Summary of the method: as §1

Measured: log2 fold change

GSTM2 (UniProt P28161)
Sequence of UniProt P28161 (P28161 whole entry, looked up): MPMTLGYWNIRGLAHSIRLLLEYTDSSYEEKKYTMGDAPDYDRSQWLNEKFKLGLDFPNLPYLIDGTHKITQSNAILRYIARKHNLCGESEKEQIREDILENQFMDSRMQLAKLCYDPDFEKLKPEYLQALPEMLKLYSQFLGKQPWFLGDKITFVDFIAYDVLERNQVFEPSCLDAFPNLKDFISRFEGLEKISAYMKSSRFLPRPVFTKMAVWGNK
inactive: erlotinib -0.083 | [1] 0.041 | [2] -0.038 | [3] -0.007 | [4] 0.079 | [5] -0.008 | [6] -0.012 | [7] -0.021 | [8] -0.054 | IRAK-1-4 Inhibitor I 0.037 | ibrutinib 0.081 | [9] 0.009 | ralimetinib -0.006 | [10] -0.067 | [11] -0.021 | [12] -0.119 | [13] -0.033 | [14] 0.004 | [15] -0.021

IARS (UniProt P41252)
Sequence of UniProt P41252 (P41252 whole entry, looked up): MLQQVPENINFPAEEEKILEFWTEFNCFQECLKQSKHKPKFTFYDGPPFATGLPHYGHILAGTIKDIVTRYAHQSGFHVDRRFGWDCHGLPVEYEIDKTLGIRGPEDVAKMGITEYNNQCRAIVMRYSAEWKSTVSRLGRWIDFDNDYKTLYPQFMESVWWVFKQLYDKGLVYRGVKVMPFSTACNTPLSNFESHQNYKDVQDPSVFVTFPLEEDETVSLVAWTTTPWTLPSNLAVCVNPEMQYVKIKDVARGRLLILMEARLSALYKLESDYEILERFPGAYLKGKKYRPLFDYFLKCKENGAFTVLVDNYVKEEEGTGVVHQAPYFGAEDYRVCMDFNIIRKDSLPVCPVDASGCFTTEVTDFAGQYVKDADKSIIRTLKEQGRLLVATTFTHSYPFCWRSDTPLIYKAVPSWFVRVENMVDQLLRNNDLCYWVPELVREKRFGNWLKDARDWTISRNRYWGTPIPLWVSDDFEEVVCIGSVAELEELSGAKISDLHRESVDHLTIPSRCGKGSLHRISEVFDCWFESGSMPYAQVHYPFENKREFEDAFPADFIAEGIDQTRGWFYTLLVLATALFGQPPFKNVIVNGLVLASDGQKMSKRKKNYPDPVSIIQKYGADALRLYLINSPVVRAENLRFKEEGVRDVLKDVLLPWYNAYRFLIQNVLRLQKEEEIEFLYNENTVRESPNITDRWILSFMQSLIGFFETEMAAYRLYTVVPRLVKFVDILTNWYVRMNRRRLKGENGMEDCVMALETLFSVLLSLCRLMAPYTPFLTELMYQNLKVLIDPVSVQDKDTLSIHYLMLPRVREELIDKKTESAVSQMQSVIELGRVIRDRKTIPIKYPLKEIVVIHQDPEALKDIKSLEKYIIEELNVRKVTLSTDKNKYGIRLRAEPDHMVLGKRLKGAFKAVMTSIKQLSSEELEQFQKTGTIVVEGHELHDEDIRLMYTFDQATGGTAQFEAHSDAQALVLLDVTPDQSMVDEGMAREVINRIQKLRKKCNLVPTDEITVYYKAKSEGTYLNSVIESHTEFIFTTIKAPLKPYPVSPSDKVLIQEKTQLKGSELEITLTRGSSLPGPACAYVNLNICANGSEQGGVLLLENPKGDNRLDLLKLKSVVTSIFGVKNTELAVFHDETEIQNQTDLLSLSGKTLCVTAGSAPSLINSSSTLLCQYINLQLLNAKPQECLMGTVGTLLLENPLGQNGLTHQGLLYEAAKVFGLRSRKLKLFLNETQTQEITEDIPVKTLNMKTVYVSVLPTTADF
inactive: erlotinib 0.022 | [1] 0.061 | [2] -0.011 | [3] 0.013 | [4] 0.02 | [5] 0.006 | [6] -0.035 | [7] 0.006 | [8] 0.01 | IRAK-1-4 Inhibitor I -0.006 | ibrutinib -0.015 | [9] -0.001 | ralimetinib 0.037 | [10] 0.035 | [11] 0.029 | [12] -0.016 | [13] 0.012 | [16] -0.04 | [14] 0.05 | [15] 0.029

GSTCD (UniProt Q8NEC7)
Sequence of UniProt Q8NEC7 (Q8NEC7 whole entry, looked up): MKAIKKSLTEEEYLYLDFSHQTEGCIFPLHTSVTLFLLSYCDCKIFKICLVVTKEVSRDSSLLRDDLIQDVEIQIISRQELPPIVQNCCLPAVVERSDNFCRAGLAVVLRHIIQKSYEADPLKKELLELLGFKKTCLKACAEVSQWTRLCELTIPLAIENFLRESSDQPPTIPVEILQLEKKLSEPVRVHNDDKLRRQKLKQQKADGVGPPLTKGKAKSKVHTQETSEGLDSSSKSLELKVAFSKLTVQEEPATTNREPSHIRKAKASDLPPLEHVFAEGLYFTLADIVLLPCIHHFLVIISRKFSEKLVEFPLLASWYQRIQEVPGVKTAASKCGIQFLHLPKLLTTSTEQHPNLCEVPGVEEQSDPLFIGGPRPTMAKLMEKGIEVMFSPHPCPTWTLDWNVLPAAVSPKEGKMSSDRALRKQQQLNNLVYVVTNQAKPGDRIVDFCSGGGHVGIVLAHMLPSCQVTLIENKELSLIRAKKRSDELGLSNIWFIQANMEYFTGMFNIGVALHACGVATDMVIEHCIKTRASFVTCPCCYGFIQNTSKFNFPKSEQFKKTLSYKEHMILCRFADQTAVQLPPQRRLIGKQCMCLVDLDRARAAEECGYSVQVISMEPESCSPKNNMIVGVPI
inactive: erlotinib 0.041 | [1] -0.017 | [2] -0.037 | [3] 0.033 | [4] -0.027 | [5] 0.012 | [6] -0.021 | [7] -0.028 | [8] 0.005 | IRAK-1-4 Inhibitor I -0.055 | ibrutinib 0.057 | [9] -0.01 | ralimetinib 0.033 | [10] -0.023 | [11] -0.038 | [12] 0.044 | [13] -0.04 | [16] 0.051 | [14] -0.003 | [15] 0.011

ILRUN (UniProt Q9H6K1)
Sequence of UniProt Q9H6K1 (Q9H6K1 whole entry, looked up): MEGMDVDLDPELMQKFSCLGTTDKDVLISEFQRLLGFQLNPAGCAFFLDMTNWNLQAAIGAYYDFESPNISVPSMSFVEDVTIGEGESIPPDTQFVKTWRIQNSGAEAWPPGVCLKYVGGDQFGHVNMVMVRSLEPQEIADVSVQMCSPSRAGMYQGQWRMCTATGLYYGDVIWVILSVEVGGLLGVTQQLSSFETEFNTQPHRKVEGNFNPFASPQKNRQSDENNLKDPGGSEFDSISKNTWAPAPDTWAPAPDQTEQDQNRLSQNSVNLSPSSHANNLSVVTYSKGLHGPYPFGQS
inactive: erlotinib -0.004 | [1] 0.056 | [2] 0.004 | [3] -0.018 | [4] 0.016 | [5] 0.018 | [6] 0.011 | [7] 0.006 | [8] 0.033 | IRAK-1-4 Inhibitor I 0.02 | ibrutinib -0.002 | [9] -0.011 | ralimetinib 0.001 | [10] -0.019 | [11] 0.007 | [12] 0.035 | [13] -0.03 | [16] 0.009 | [14] 0.018 | [15] 0.02

HDAC3 (UniProt O15379)
Sequence of UniProt O15379 (O15379 whole entry, looked up): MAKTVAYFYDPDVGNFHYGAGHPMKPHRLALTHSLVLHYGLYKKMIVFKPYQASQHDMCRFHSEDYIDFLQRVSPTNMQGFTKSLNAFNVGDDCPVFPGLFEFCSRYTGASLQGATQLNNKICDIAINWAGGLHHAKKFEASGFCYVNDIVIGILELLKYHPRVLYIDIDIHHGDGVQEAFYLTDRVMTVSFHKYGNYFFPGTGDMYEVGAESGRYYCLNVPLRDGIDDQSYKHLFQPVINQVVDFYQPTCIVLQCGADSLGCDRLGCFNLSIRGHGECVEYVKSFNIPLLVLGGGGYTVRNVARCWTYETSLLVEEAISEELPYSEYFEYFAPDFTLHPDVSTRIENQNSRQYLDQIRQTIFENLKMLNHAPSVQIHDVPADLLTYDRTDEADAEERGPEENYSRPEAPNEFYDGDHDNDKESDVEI
inactive: erlotinib 0.061 | [1] -0.035 | [2] 0.056 | [3] -0.008 | [4] -0.001 | [5] 0.01 | [6] 0.019 | [7] -0.017 | [8] 0.029 | IRAK-1-4 Inhibitor I 0.028 | ibrutinib -0.004 | [9] 0 | ralimetinib 0.043 | [10] 0.018 | [11] -0.029 | [12] -0.03 | [13] 0 | [16] -0.003 | [14] -0.082 | [15] -0.007

HNRNPAB isoform 3 (UniProt Q99729)
Sequence of UniProt Q99729 (Q99729 whole entry, looked up): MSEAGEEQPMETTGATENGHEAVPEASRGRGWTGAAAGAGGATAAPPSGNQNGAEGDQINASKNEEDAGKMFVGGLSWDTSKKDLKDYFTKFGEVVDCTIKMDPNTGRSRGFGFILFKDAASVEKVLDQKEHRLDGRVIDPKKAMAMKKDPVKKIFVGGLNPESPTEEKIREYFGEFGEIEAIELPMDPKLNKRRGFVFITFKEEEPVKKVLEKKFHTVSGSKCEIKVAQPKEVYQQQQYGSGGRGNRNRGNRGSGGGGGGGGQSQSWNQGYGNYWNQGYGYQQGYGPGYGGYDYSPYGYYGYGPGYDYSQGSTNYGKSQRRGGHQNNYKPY
inactive: erlotinib -0.032 | [1] -0.214 | [2] 0.017 | [3] -0.007 | [4] 0.002 | [5] -0.001 | [6] -0.012 | [7] 0.003 | [8] 0 | IRAK-1-4 Inhibitor I 0.009 | ibrutinib -0.029 | [9] -0.159 | ralimetinib -0.037 | [10] 0.006 | [11] -0.007 | [12] 0.055 | [13] -0.003 | [16] -0.01 | [14] -0.013 | [15] 0

KEAP1 (UniProt Q14145)
inactive: erlotinib 0.048 | [1] 0.006 | [2] 0.018 | [3] -0.005 | [4] 0.014 | [5] 0.015 | [6] -0.006 | [7] 0.038 | [8] 0.018 | IRAK-1-4 Inhibitor I -0.006 | ibrutinib 0.014 | [9] 0.001 | ralimetinib 0.017 | [10] -0.014 | [11] -0.015 | [12] -0.026 | [13] -0.049 | [16] 0.012 | [14] 0.019 | [15] -0.024

HMGB1 (UniProt P09429)
Sequence of UniProt P09429 (P09429 whole entry, looked up): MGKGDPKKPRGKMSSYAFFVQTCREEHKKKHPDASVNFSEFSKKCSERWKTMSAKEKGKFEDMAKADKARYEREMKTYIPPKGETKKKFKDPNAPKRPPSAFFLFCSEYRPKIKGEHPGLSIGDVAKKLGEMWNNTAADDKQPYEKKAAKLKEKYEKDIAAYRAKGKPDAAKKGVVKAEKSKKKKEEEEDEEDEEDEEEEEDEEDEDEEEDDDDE
inactive: erlotinib -0.024 | [1] -0.017 | [2] -0.021 | [3] -0.03 | [4] -0.001 | [5] 0.035 | [6] 0.007 | [7] 0.012 | [8] 0.001 | IRAK-1-4 Inhibitor I -0.015 | ibrutinib -0.012 | [9] -0.013 | ralimetinib -0.102 | [10] 0.057 | [11] 0.032 | [12] -0.022 | [13] -0.002 | [16] 0.036 | [14] -0.077 | [15] -0.098

GSTZ1 (UniProt G3V4T6)
inactive: erlotinib 0.018 | [1] -0.034 | [2] 0.032 | [3] -0.003 | [4] 0.02 | [5] -0.043 | [6] 0.026 | [7] 0.017 | [8] 0.064 | IRAK-1-4 Inhibitor I 0.016 | ibrutinib 0 | [9] 0 | ralimetinib 0.014 | [10] -0.019 | [11] 0.004 | [12] 0.01 | [13] 0.036 | [16] -0.02 | [14] -0.003 | [15] -0.016

INF2 (UniProt Q27J81)
inactive: erlotinib 0.004 | [1] -0.014 | [2] -0.027 | [3] 0.069 | [4] 0.004 | [5] -0.024 | [6] -0.019 | [7] 0.031 | [8] 0.056 | IRAK-1-4 Inhibitor I -0.011 | ibrutinib 0.036 | [9] -0.007 | ralimetinib 0.018 | [10] 0.049 | [11] -0.012 | [12] 0.004 | [13] 0.07 | [16] -0.004 | [14] -0.027 | [15] -0.015

HLCS (UniProt P50747)
Sequence of UniProt P50747 (P50747 whole entry, looked up): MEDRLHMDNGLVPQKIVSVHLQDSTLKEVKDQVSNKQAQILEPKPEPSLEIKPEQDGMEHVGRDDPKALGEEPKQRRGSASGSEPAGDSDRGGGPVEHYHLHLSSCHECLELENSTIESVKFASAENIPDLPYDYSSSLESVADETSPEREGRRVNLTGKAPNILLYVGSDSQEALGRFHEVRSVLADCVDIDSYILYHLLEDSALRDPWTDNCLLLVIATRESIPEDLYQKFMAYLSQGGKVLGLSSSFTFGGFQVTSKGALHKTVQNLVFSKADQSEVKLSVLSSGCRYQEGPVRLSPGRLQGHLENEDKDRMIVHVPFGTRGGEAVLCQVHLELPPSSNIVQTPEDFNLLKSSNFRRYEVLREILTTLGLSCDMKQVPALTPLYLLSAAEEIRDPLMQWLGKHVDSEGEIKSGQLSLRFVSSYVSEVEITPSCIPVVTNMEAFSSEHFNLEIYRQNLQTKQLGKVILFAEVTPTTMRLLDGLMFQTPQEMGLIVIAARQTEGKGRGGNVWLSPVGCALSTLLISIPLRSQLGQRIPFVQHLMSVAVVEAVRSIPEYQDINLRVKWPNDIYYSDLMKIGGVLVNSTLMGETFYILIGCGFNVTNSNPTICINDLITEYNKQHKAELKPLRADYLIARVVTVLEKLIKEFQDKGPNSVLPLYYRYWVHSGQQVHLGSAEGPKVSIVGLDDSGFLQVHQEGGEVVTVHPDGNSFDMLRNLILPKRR
inactive: erlotinib 0.019 | [1] -0.071 | [2] 0.013 | [3] 0.03 | [4] -0.017 | [5] -0.004 | [6] -0.019 | [7] 0.008 | [8] -0.034 | IRAK-1-4 Inhibitor I -0.008 | ibrutinib 0.012 | [9] 0.023 | ralimetinib -0.005 | [10] -0.019 | [11] -0.025 | [12] 0.018 | [13] -0.015 | [16] 0.029 | [14] 0.057 | [15] -0.032

IMPDH2 (UniProt P12268)
inactive: erlotinib 0.001 | [1] -0.009 | [2] -0.018 | [3] -0.018 | [4] -0.013 | [5] -0.028 | [6] -0.003 | [7] 0.019 | [8] -0.003 | IRAK-1-4 Inhibitor I 0.011 | ibrutinib 0.049 | [9] -0.003 | ralimetinib 0.034 | [10] 0.028 | [11] 0.025 | [12] -0.034 | [13] 0.019 | [16] 0.017 | [14] -0.006 | [15] 0.016

HDAC2 (UniProt Q92769)
Sequence of UniProt Q92769 (Q92769 whole entry, looked up): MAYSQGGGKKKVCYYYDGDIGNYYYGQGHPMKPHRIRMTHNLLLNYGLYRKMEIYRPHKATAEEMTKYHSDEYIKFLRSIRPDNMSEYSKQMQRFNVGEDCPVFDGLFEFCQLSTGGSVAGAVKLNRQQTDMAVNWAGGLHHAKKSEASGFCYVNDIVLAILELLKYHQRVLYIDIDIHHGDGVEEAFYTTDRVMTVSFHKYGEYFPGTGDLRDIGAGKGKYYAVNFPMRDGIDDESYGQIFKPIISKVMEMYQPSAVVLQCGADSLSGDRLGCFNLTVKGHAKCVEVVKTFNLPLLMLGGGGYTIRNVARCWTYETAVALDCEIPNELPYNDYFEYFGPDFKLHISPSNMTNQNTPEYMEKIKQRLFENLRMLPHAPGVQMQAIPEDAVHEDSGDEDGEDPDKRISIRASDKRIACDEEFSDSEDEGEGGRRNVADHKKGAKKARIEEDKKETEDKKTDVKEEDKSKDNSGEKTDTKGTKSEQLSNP
inactive: erlotinib -0.02 | [1] 0.021 | [2] -0.001 | [3] 0.012 | [4] -0.013 | [5] -0.004 | [6] -0.009 | [7] -0.013 | [8] -0.001 | IRAK-1-4 Inhibitor I -0.017 | ibrutinib 0 | [9] -0.008 | ralimetinib -0.005 | [10] -0.029 | [11] -0.001 | [12] -0.013 | [13] -0.01 | [16] -0.025 | [14] -0.016 | [15] -0.013
